Growth data for 7 compounds are collected here from PubChem BioAssay (NCI).

This is part of a sample that, as a whole, favours compounds with a hit. Of some 83,000 tested, about 20% had one in any assay.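 Values shown are percent growth following 48 h exposure of cells in 96-well plates to a single concentration of compound; below 10 was considered active.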 Unmarked numbers belong to inactive results. Active and inactive are the calls of the source.

Holding throughout (experiment): NCI-60 one-dose screen, 48 h (100 = growth as untreated, 0 = no growth, -100 = all killed)
Settings in all cases: 10 µM unless noted

Assay [1] relates to NCI-H23 lung.
In assay [2] the test system is NCI-H226 lung.
For assay [3], the system named is NCI-H322M lung.
Assay [4] relates to HOP-62 NSCLC.
Assay [5] concerns NCI-H460 lung.
In assay [6] the test system is HOP-92 NSCLC.
Assay [7] relates to NCI-H522 lung.
Assay [8] relates to 786-0 renal.
Assay [9] has as its system COLO 205 colon.
The subject of assay [10] is DU-145 prostate.
The subject of assay [11] is K-562 leukemia.
The test system of assay [12] is MALME-3M melanoma.
In assay [13] the test system is MDA-MB-231 breast.
In assay [14] the test system is RXF 393 renal.
For assay [15], the system named is SF-268 CNS.
The test system of assay [16] is SF-295 CNS.
Assay [17] concerns SF-539 CNS.
Assay [18] deals with UACC-257 melanoma.
The test system of assay [19] is A549/ATCC NSCLC.
Assay [20] has as its system M14 melanoma.

Take `COc1ccc(C(=O)NNC(=O)CSc2nc3sc4c(c3c(=O)n2-c2ccc(Cl)cc2)CCCC4)cc1`: the growth in [1] is 63.2%; in [2] it was 33.1%; in assay [3] it was 73.5%; in assay [4] it was 18.7%; in [5], 87.2%; in [6], 60.8%. Further, the growth in [7] is 59%; in [8], 102%; in assay [9], 118%; in [10], 89%; in assay [11] it was 56.7%; in assay [12] it was 60.3%. The growth was 44% in assay [13]; 82.2% in [14]; 84.3% in assay [15]; 94.7% in [16]; -55.2% (active) in assay [17]; 100% in assay [18].

Regarding `CC(C)(C)c1cc(-c2cc(-c3ccccc3)[nH]c(=O)c2C#N)cc(C(C)(C)C)c1`, the growth was 40.4% in assay [1]; 3.42% (active) in [2]; 23.6% in assay [3]; -40.2% (active) in assay [4]; 14.9% in assay [5]; -16% (active) in [6]. Further, the growth in [7] was 41.8%; in assay [19] it was 5.52% (active); in [8] it was 23%; in assay [9], 91.5%; in assay [10] it was 34.5%; in assay [11], 62.9%. Moreover, the growth in [12] was 37.6%; in [13], -21.4% (active); in [14], -2.55% (active); in [15] it was 40.8%; in [16] it was 0.897% (active); in [17], 21.1%. Also, the growth in [18] was 43.1%; in [20], 40.2%.

In the case of `O=C1N/C(=N\c2nccs2)S/C1=C\c1ccc([N+](=O)[O-])cc1`, the growth is 32.7% in [1]; 6.47% (active) in assay [2]; 23.2% in assay [3]; 37.4% in assay [4]; 8.33% (active) in [5]; 16.7% in [6]. The growth is -1.75% (active) in [7]; 9.8% (active) in assay [19]; 19.7% in assay [8]; 23.2% in assay [9]; 39.9% in assay [10]; 13.3% in assay [11]. Moreover, the growth in assay [12] is 28.4%; in assay [13] it was 10.8%; in assay [14], 8.41% (active); in assay [15] it was 19.9%; in assay [16], 15%; in [17], 4.72% (active). Further, the growth was 8.51% (active) in assay [18] and 5.66% (active) in [20].

With `COc1ccc(NC(=O)CSc2nnc(-c3ccc(-c4nc5ccc(Cl)cc5[nH]4)cc3)o2)cc1`, the growth in [1] is -15.7% (active); in [2], -18.8% (active); in [3], 35%; in assay [4], -25.4% (active); in [5], -17.2% (active); in assay [6], 4.79% (active). For the same compound, the growth was 6.93% (active) in assay [7]; 1.75% (active) in assay [19]; -64.4% (active) in assay [8]; 69.4% in [9]; 8.29% (active) in assay [10]; 13.3% in assay [11]. Further, the growth is 0.449% (active) in assay [12]; -30.2% (active) in [13]; -37% (active) in assay [14]; 45.4% in [15]; 43.8% in assay [16]; -91.1% (active) in assay [17]. The growth in assay [18] is 29%; in assay [20], 13.5%.

With `COc1ccccc1NC(=O)c1ccc(NC(=O)CCl)s1`, the growth in assay [1] is -66% (active); in assay [2], -34.6% (active); in assay [3], 94.1%; in [4], 41.9%; in assay [5], -16% (active); in assay [6], -0.226% (active). For the same compound, the growth in [7] is -77.3% (active); in assay [19] it was -2.86% (active); in assay [8] it was -93.4% (active); in assay [9] it was 9.16% (active); in assay [10], 41.1%; in assay [11] it was -8.7% (active). Further, the growth was -4.74% (active) in assay [12]; -58% (active) in assay [13]; -56.5% (active) in assay [14]; 22.3% in [15]; 31.9% in assay [16]; -14.1% (active) in [17]. Moreover, the figures for the growth in assay [18] and in assay [20] were 10.6% and -74.7% (active), respectively.

Turning to `C=CC(=O)N1CCN(c2ccc3nc4c(nc3c2C(F)(F)F)C(=O)c2ncccc2C4=O)CC1`, the growth in assay [1] was -61.5% (active); in assay [2], 63.8%; in [3] it was 10.2%; in assay [4] it was 39.9%; in assay [5] it was -34.3% (active); in assay [6], -3.31% (active). Moreover, the growth is -8.31% (active) in [7]; 2.38% (active) in [19]; 22% in assay [8]; -22.8% (active) in assay [9]; 23.6% in assay [10]; 3.62% (active) in [11]. Besides, the growth was -97.9% (active) in assay [12]; -13.6% (active) in assay [13]; 44.1% in [14]; 21.3% in assay [15]; 28.8% in assay [16]; -32.9% (active) in assay [17]. Besides, the growth is -82.7% (active) in [18] and -59.9% (active) in assay [20].

Consider `CC(C)CN1C(=O)/C(=C\C(=O)c2cc3ccccc3oc2=O)c2ccccc21`, for which the growth in [1] was 90.5%; in [2] it was 83.5%; in [3], 96.7%; in assay [4], 97.9%; in assay [5], 103%; in assay [6], 104%. The growth in [7] is 31.5%; in assay [19], 109%; in [8], 105%; in assay [9] it was 26.8%; in assay [10], 98.3%; in [11] it was 1.97% (active). Also, the growth in assay [12] was 59%; in assay [13] it was 87.5%; in assay [14], 85.4%; in assay [15], 106%; in assay [16], 105%; in assay [17], 102%. Moreover, the growth in [18] is 106%; in assay [20] it was 85%.
